Compounds with a hit are over-represented: about 3% of the library has one in this group of screens.
VDR inh: Inhibitors of the vitamin D receptor (VDR): qHTS. Vitamin D3 receptor (Homo sapiens), P11473. VDR-SRC2-3 peptide fluorescence polarization, 2 h. Potency, µM, without a hit: max response, negative = inhibition, hits mostly inhibitors. 400,000 compounds, 0.93% hits
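Fluorescence polarization assay measuring small-molecule disruption of VDR binding to the coregulator peptide SRC2-3. Compounds were pin-transferred (23 nl) into the reagent mix and incubated 2 h at room temperature before reading.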
PLK1 PBD inh: qHTS for Inhibitors of PLK1-PDB (polo-like kinase 1 - polo-box domain): Primary Screen; 360,000 compounds, 2.8% hits; Serine/threonine-protein kinase PLK1 (Homo sapiens), P53350; Plk1 PBD binding of FITC phosphopeptide, fluorescence polarization; Potency, µM, for inactives: max response, negative = inhibition, most hits filed as inhibitors; also: series mostly up to about 57 µM; nearly all actives have a fitted effect of over 65% in size
12-LOX inh: Primary qHTS assay for inhibitors of human arachidonate 12S-lipoxygenase (ALOX12): Round 2 | purified 12hLO, xylenol orange hydroperoxide absorbance | Potency, µM (titrated, usually from 108 µM), without a hit: at the highest dose activity change, negative = inhibition, usual class: inhibitors | 580,000 compounds, 1.1% hits | Polyunsaturated fatty acid lipoxygenase ALOX12 (Homo sapiens), P18054
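Purified human 12hLO (150 nM final) in 25 mM Hepes, 0.01% Triton X-100, pH 7.0 was preincubated 15 min at room temperature with compound. Then 40 uM arachidonic acid was added, 30 min. Hydroperoxide was read by Fe-XO absorbance ratio 573/405 nm.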
GCN5L2 inh: qHTS Assay for Inhibitors of GCN5L2; GCN5L2 HAT assay, ThioGlo1 CoA-SH fluorescence; Potency, µM (top dose mostly 58.9 µM), without a hit: at the highest dose activity change, negative = inhibition, actives largely listed as inhibitors; AID 504327, 2011; 390,000 compounds, 0.21% hits
Target sequence (Q92830 whole entry, looked up): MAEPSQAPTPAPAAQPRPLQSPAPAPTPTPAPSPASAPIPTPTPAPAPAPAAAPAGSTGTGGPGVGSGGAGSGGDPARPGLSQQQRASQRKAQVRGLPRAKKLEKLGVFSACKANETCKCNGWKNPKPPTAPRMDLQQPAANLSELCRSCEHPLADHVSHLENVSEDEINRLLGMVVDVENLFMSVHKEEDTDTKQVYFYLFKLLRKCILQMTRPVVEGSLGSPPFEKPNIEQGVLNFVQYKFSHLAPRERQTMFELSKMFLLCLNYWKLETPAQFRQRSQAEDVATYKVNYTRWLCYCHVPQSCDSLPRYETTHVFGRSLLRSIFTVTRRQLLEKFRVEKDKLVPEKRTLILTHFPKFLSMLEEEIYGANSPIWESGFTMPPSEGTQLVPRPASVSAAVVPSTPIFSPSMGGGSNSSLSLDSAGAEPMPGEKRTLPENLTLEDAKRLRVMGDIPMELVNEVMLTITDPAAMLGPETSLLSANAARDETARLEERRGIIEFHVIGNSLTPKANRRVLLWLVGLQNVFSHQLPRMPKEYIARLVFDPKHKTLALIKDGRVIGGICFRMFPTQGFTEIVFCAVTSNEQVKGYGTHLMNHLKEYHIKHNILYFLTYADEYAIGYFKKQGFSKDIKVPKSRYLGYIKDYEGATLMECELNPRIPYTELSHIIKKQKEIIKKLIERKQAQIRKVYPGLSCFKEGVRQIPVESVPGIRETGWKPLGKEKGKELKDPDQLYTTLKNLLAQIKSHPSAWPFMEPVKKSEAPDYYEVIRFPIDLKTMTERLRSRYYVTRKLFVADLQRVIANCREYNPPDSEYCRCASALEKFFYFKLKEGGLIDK
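GCN5L2 (20nM final) in 50mM HEPES, 0.1mM EDTA pH 7.5, 0.01% Tween-20 was preincubated 15 min at room temperature with compound, then given ThioGlo1 (50uM), H3(1-25) peptide (75uM) and acetyl-CoA (70uM); CoA-thiol fluorescence (Ex340/Em540) was read at 0 and 20 min.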
The depositor's hits bear a star; u = inconclusive; x = not tested or not shown; ! = a repeat was not active; [ ] = dose if it differs, or a comment. Calls follow the shape of the dose curve; as a rule, active = well fitted curve in the direction sought with a large enough effect; inconclusive = small, poorly fitted or top-dose-only effect, or another doubt; inactive = no such curve, though single readings can be large; an effect the other way counts as inactive or inconclusive. % is scaled to controls: 0 for no effect and ±100 for the full control effect; potency is read from the fitted curve at half-maximal effect.

SMILES | VDR inh | PLK1 PBD inh | 12-LOX inh | GCN5L2 inh
Cc1ccc(N=Nc2c(C)[nH]n(-c3ccccc3)c2=O)cc1Br | -6.7% | -2.7% | 3.8% | -10.2%
CC(/C=C/c1ccccc1F)=N\NC(=O)c1ccccc1 | 13.5% | -3.0% | 4.4% | -5.3%
CCc1cccc2c(C(C)=O)cn(CC(=O)NC3CC3)c12 | x | x | 31.6µM* | x
COc1ccccc1Cc1c(-c2ccc(C#N)cc2)nc2ccc(Br)cn12 | x | -12.8% | 25.1µM* | x
CCOc1ccc(C(=O)N2CCN(c3cc(-c4ccc(Cl)cc4)[nH]n3)CC2)cc1OCC | x | x | -3.3% | x
Cc1ccc(C)c(Oc2coc3cc(OC(=O)c4cccs4)ccc3c2=O)c1 | -3.2% | 9.47µM* | 0.0% | x
CN(C)c1cccc(NCc2nc3c(n2Cc2ccccc2)C(=O)N(CCOc2ccccc2)CCN3)c1 | x | x | -2.8% | x
Cc1ccc(-c2nc3ccc([N+](=O)[O-])cc3[nH]2)cc1 | -11.7% | -8.2% | u | -2.8%
FC(F)(F)c1cccc(CSc2nnc(-c3ccncc3)n2-c2ccc(Br)cc2)c1 | x | x | 18.3% | x
CCCN1CCC(=O)N(CCSc2ccc(NC(C)=O)cc2)CC1 | -19.1% | -1.0% | -2.6% | 47.5%
Cc1ccc(Oc2ccccc2/C=N/O)cc1 | -17.1% | 3.36µM* | 0.0% | -19.1%
Cc1ccc(C(=O)O)cc1NC(=O)CCc1ccccc1 | -10.1% | 16.8µM* | u | -1.5%
COC(=O)c1ccc2nc(-c3ccc(C)cc3)c(Cc3ccsc3)n2c1 | x | 0.1% | 39.8µM* | x
Cc1cn(CC(=O)NCCc2ccccn2)c(=O)[nH]c1=O | -6.6% | 21.2µM* | 1.0% | x
Cc1nc(C)c(-c2csc(Nc3ccc(C(=O)O)c(O)c3)n2)s1 | -3.3% | -22.1% | -13.1% | -1.0%
CCC(C)(C)NC(=O)C(c1ccc(C)cc1)N(CCN1CCOCC1)C(=O)CNC(=O)c1cccs1 (stereo not drawn) | -9.4% | 29.9µM* | -1.8% | -0.1%
Cc1cccc(C2CC(=O)NC3=C2C(=O)CC(C)(C)C3)c1 (stereo not drawn) | x | x | 11.8% | x
COc1ccc(O)c(/C=N/NC(=S)Nc2cccc(S(=O)(=O)N(C)C)c2)c1 | -4.8% | 4.0% | u | -12.7%
CC(=O)c1ccc(S(=O)(=O)N2CCN(C(=O)COc3cccc(-n4cnnn4)c3)CC2)cc1 | x | x | -16.4% | x
CCCN(CC(=O)Nc1ccccc1C)C(=O)c1cc2ccccc2oc1=O | x | 2.3% | 12.6µM*! | x
COc1ccc(-c2cc3nccn3c(Nc3ncccc3C(N)=O)n2)cc1OC | x | x | 1.37µM* | x
CC1=NOC(=O)/C1=C/c1ccc(-c2ccc(Cl)cc2)o1 | x | x | x | -16.3%
CC1(C(=O)CSc2nc3ccccc3s2)CCC(=O)O1 (stereo not drawn) | u | 21.2µM* | u | -1.0%
COC(=O)COc1ccc2c(=O)c(Oc3cccc(C)c3)c(C(F)(F)F)oc2c1 | x | x | -12.1% | x
CCNC(=S)Nc1ccc2c(c1)c(=O)n(C)n2Cc1cccc(C(F)(F)F)c1 | x | 26.7µM* | u | x
SMILES | VDR inh | PLK1 PBD inh | 12-LOX inh | GCN5L2 inh
O=S(=O)(NC[C@H]1O[C@@H](CO)[C@@H](O)[C@H]1N1CCN(c2ccccc2)CC1)c1ccc(F)cc1 | x | x | 22.4µM* | x
C=CCc1ccccc1OCC(O)CN1CCN(c2ccc(C)cc2)CC1 (stereo not drawn) | -10.4% | -3.0% | 0.562µM* | -10.4%
CCc1ccc(Nc2nc(N3CCOCC3)nc(N3CCOCC3)n2)cc1 | 4.5% | -20.4% | u | 4.8%
CCCn1c(SCC(=O)Nc2ccccc2CC)nnc1C(C)C | -17.0% | 2.99µM* | 0.0% | -17.8%
O=C(CCC(=O)N1CCN(c2ccccc2F)CC1)c1ccc(F)cc1 | -11.1% | -1.2% | -18.1% | -16.2%
CCCNC(=S)NCCN1CCCCC1 | 1.6% | -20.5% | 0.631µM* | -2.6%
COc1ccc(OC)c(S(=O)(=O)NCC(c2ccco2)N2CCc3ccccc32)c1 (stereo not drawn) | 9.8% | -2.3% | 39.8µM* | -13.1%
Cc1c(C)c(C)c(S(=O)(=O)Nc2cc(Cl)ccc2C(=O)N(C)C)c(C)c1C | x | x | 39.8µM* | x
COc1ccc(OCC(=O)Nc2cccc(-c3nc4cc(C)ccc4o3)c2)cc1 | x | x | -2.2% | x
O=C(Nc1ccccc1[N+](=O)[O-])c1cncc(Br)c1 | -20.9% | 29.9µM* | -22.9% | -12.4%
COc1ccc(S(=O)(=O)N2CC(=O)Nc3ccccc32)cc1Cl | 7.4% | 6.2% | 6.31µM* | -19.2%
COc1ccc(C2NC(=O)C(C#N)=C(S)N2c2ccccc2)cc1OC (stereo not drawn) | 44.7µM* | -18.1% | u | -0.6%
Cc1nc(NS(=O)(=O)c2ccccc2)sc1NC(=O)OCCN(C)C | 15.7% | 21.2µM* | u | -8.6%

Screening results as filed in PubChem.
